A selection: hits, their analogues and other compounds. The true share with any hit is near 1.8%.
Granule exo inh = LAMP-1 surface exposure blockers, TALL-104 cells – cell-based, flow cytometry, MLPCN library, primary screen. TALL-104 LAMP-1 surface exposure; cells stimulated with thapsigargin and PMA. inhibition, % at 10 µM. hit rate 0.66% among 360,000;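 active means inhibition above about 55%, limit read from the data; inconclusive means no clear call, values can overlap the other calls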
Myeloid diff MLP = induction of myeloid progenitor differentiation, primary screen, cell-based, flow cytometry, MLPCN library; hit rate 1% among 360,000; calls only at 10 µM; ER-HoxA9 myeloid progenitors, lysozyme-GFP differentiation;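 active means normalized GFP-positive differentiation at or above the plate's own cutoff, the solvent-only control mean plus 3 SD; inconclusive means no clear call, values can overlap the other calls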;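 further: cells exposed to compound for four days before flow analysis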
GC-B act = human GC-B receptor activators, primary screen, HEK293 GC-B cells, cGMP TR-FRET, EC30 CNP | Atrial natriuretic peptide receptor 2 (Homo sapiens), P20594 | hit rate 0.11% among 370,000 | 0% at EC30 CNP, 100% saturating CNP | activation, % at 10 µM;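 active means activation at 10 µM reaching about 35% in either raw or pattern-adjusted values, limit read from the data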
Target sequence (P20594 whole entry, looked up): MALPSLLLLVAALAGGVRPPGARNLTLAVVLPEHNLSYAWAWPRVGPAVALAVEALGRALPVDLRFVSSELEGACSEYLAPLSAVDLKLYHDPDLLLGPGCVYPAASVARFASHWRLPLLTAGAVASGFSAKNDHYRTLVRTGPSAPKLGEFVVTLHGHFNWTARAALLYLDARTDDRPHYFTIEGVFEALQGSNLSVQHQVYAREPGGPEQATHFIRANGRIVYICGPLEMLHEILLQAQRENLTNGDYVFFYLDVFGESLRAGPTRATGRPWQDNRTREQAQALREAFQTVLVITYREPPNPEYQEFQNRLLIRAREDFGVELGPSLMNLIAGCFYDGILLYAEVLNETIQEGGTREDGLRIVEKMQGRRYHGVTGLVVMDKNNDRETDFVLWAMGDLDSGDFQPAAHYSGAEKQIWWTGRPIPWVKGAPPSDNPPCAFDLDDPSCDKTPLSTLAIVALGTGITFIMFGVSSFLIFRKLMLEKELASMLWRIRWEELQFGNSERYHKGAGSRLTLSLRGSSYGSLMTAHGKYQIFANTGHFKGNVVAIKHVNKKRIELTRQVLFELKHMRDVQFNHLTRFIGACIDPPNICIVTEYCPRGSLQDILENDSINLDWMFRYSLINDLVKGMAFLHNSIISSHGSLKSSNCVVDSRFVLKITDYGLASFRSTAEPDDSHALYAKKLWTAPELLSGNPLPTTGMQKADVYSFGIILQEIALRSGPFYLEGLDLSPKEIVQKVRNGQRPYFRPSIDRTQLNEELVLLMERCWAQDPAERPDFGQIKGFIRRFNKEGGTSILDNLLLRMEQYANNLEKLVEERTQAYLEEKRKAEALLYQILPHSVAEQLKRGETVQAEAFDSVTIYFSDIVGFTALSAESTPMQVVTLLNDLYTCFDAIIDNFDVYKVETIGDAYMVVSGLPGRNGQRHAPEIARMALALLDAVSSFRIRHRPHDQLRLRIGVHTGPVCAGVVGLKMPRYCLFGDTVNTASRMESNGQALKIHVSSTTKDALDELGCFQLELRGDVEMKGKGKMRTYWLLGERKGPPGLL
GC-A act = GC-A stimulated cGMP production enhancers – HEK293 GC-A cells, cGMP TR-FRET, EC30 ANP, primary screen | Atrial natriuretic peptide receptor 1 (Homo sapiens), P16066 | 0% at EC30 ANP, 100% saturating ANP | activation, % at 10 µM | hit rate 0.14% among 370,000; in the data active means activation above about 40%
Active calls of the source: *; i = inactive; ? = inconclusive; . = not tested or not shown; + = active, no number.

SMILES | Granule exo inh | Myeloid diff MLP | GC-B act | GC-A act
COc1ccc(C)cc1NC(=O)c1nnn(Cc2cccc(C(F)(F)F)c2)c1N | -15 | + | -7 | -1
O=C(COc1ccc(-n2cnnn2)cc1)Nc1ccc(F)cc1 | -1 | i | -4 | -2
Nc1nc2c(ncn2[C@@H]2O[C@H](CNCC3=Cc4cc(O)ccc4OC3)[C@@H](O)[C@H]2O)c(=O)[nH]1 | 0 | i | 39* | 47*
CCOC(=O)[C@]12CCCC=C1N(Cc1ccc(Cl)cc1Cl)C(=O)[C@H](CC(=O)NCC13CC4CC(CC(C4)C1)C3)C2 | 7 | i | 7 | -3
C=CCNC(=O)N1CCC(c2nc3ccc(Cl)cc3[nH]2)CC1 | . | . | -10 | 0
CC1(C)CC(N2CCCCC2)=CC(=[N+]2CCCCC2)C1 | -2 | + | -6 | -2
O=C(NCCc1c[nH]c2ccccc12)OCc1cn(Cc2cccc(F)c2F)nn1 | . | . | 5 | -2
CCOC(=O)N1CCN(C(=O)C[C@H]2C[C@@]3(C(=O)OC)C(=C[C@H](C(C)C)O[C@@H]3C3CC3)N(CCC3=CCCCC3)C2=O)CC1 | . | . | 3 | 0
O=Cc1cc(N=Nc2cccc(C(=O)O)c2)ccc1O | 52 | i | 1 | 0
Cc1nn(-c2ccc(Cl)cc2)c(=O)c2ccccc12 | 0 | i | -1 | 3
CCNC(=S)N/N=C/c1ccc(OCC(=O)Nc2ccc(OC)cc2)c(OC)c1 | 9 | i | 55* | 39
Cc1cc(C(=O)c2ccc3ccccc3c2)c(C)o1 | 73* | i | 4 | 10
CC(C)(C)OC(=O)N1CCC(c2c(C(=O)NC3CC3)cnn2-c2ccc(Cl)cc2)CC1 | -2 | i | -2 | 3
CCc1ccc(/C=C/C(=O)C2C(=O)c3ccccc3C2=O)cc1 | 2 | + | -3 | 2
C=CCn1c(O)c(C2=c3ccccc3=NC2=O)c2ccccc21 | 62* | . | -3 | -11
CCN(CC)CCN(C(=O)c1ccc2c(c1)CCCC2)c1nc2cc(OC)c(OC)cc2s1 | 56* | i | . | .
Cc1[nH]c(=O)[nH]c(=O)c1NC(=O)c1ccccc1[N+](=O)[O-] | -1 | i | 5 | 1
Nc1ccc(C(=O)n2c3ccccc3c3ccccc32)cc1 | 14 | . | -9 | 50*
CCCCCCCCCCOC(=O)Cn1c(COc2cccc(C)c2)[n+](C)c2ccccc21 | 74* | i | 0 | -9
C[C@H](CO)N1C[C@H](C)[C@@H](CN(C)C(=O)Nc2ccc(F)cc2)Oc2ccc(NS(C)(=O)=O)cc2C1=O | 6 | + | 2 | 4
O=[N+]([O-])c1ccc(N2CCN(C(=S)NCc3ccc(Cl)cc3)CC2)cc1 | 68* | i | -14 | -9
CCCN1C(=O)/C(=C/c2nc3ccccc3c(=O)[nH]2)c2ccccc21 | -1 | i | -2 | 2
Cc1ccc2nc(NCCNC(=O)c3ccccc3)c(C#N)cc2c1 | 2 | + | -4 | 7
O=C(CCN1CCCC1)c1cccs1 | 4 | i | 0 | 50*
O=C(O)[C@H]1CCCN1C(=O)c1ccccc1N1C(=O)[C@@H]2Cc3c([nH]c4ccccc34)C(c3cccc(Cl)c3)N2C1=O (some centres undefined) | 3 | i | 35* | 22
SMILES | Granule exo inh | Myeloid diff MLP | GC-B act | GC-A act
CC(=O)Nc1cc(C(=O)OCC(=O)c2ccc(Cl)cc2Cl)ccc1C | -2 | i | 4 | 61*
Cc1ccc(OCCn2cc(C#N)c3ccccc32)cc1 | 68* | i | -28 | -15
CC1Cc2nc(SCC(=O)Nc3ccc4c(c3)OCO4)n(CCc3ccccc3)c(=O)c2S1 (centres undefined) | 14 | i | 11 | 3
O=C(/C=C/c1ccco1)Nc1nnc(-c2ccco2)s1 | 4 | + | -6 | -6
COC(=O)c1cccc(N2C(=O)C[C@](Sc3ccc(OC)cc3)(C(=O)N3CCOCC3)[C@H]2c2ccc(OC)cc2)c1 | . | . | -16 | -21
Cc1ccc(C2/C(=C(/O)c3ccc4c(c3)CC(C)O4)C(=O)C(=O)N2CCCn2ccnc2)cc1 (centres undefined) | -2 | i | 4 | 8
CCOc1cc(/C=C2\N=C(C)OC2=O)cc(Br)c1OCCc1ccccc1 | -1 | i | . | .
O=C(Nc1ccc(F)cc1)C(c1cccc(F)c1)N1CCN(c2ccncc2)CC1 (centres undefined) | 13 | i | -5 | 1
CCS(=O)(=O)c1nc(S(=O)(=O)c2ccc(C)cc2)c(N2CC(C)OC(C)C2)s1 (centres undefined) | 23 | + | 1 | 2
CCC1=[N+](C)c2cccc3cccc(c23)N1C | 1 | + | -2 | 12
COc1ccc(NC(=O)COc2ccc(/C=N/O)cc2OC)cc1 | -4 | i | -7 | 1
CCC12CN(C(=O)c3ccc(OC)cc3)CC(CC)(CN(C(=O)c3ccc(OC)cc3)C1)C2=O | 0 | i | 75* | -4
CCCCCCCCCCOC(=O)Cn1c(COc2ccc(OC)cc2)[n+](C)c2ccccc21 | 65* | i | . | .
CCOC(=O)[C@@H](C)N1[C@@H](C)[C@H](c2ccccc2)Oc2ccc(Cl)cc2S1(=O)=O | . | . | -6 | -9
CCCCCCCCCCOC(=O)Cn1c(COc2ccccc2)[n+](C)c2ccccc21 | 66* | i | -6 | -3
O=C(N/N=C/c1cn(-c2ccccc2)nc1-c1cccnc1)c1cccnc1 | -15 | i | -7 | 4
CCCCCc1c(-c2cccc(Cl)c2)ncn1CCc1ccccc1OC | -5 | i | -1 | 3
CC(=O)Nc1cc([N+](=O)[O-])ccc1N1CCOCC1 | 0 | i | 6 | 7
C=CC(=O)N1C/C(=C/c2ccccc2)C(=O)/C(=C\c2ccccc2)C1 | 71* | ? | -1 | 10
Cc1nonc1OCCCNc1ccc([N+](=O)[O-])cc1Cl | -4 | + | 2 | -2
COc1ccc(CN2C[C@@]3(O)CC[C@@H](O)[C@@H](OC)[C@@H]3[C@@]2(C)[C@H](O)CC=C(C)C)cc1 | . | . | -5 | -3
Cc1nonc1OCCNc1ccc([N+](=O)[O-])cc1[N+](=O)[O-] | 0 | i | -2 | -1
Cc1ccc(S(=O)(=O)NCCC(=O)NCCc2ccc(S(N)(=O)=O)cc2)cc1C | 7 | i | 4 | 0
O=C(CCS(=O)(=O)c1ccccc1)Nc1ccccc1F | -1 | i | -3 | -3
CCn1c(Cc2cccs2)nnc1SCC(=O)Nc1ccc(Cl)cc1C | . | . | -10 | -3
